From the supplement of paper PMC6522484
± gives the standard deviation of the averaged measurements.

Key:
DLD1 [1] = experiment: cell viability (CellTiter-Glo) relative to plate median (fraction of plate median); higher = more viable cells; details: 5 µM; treatment time 24 h; reporter: 7TFP
Summary of the method: (§1)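 Cells were seeded in 384-well plates; these were colorectal cancer lines stably transduced with lentiviral 7TFP or TCF4/Wnt firefly luciferase reporters. After 24 h, library compounds went in at a final 5 µM, and exposure lasted 24 h. Parallel plates were then read for firefly luciferase or CellTiterGlo luminescence, each well normalised to its plate median, with two independent replicates averaged.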

HCT116 = experiment: as above; details: 5 µM; treatment time 24 h; reporter: TCF4/Wnt
Summary of the method: as §1

SW480 [2] = experiment: as above; details: 5 µM; treatment time 24 h; reporter: 7TFP
Summary of the method: as §1

DLD1 [3] = experiment: TCF/Wnt firefly luciferase reporter signal relative to plate median (fraction of plate median); higher = higher Wnt reporter signal; details: 5 µM; treatment time 24 h; reporter: 7TFP
Summary of the method: as §1

SW480 [4] = experiment: as above; details: 5 µM; treatment time 24 h; reporter: 7TFP
Summary of the method: as §1

Structure (SMILES) | cell viability (DLD1 [1]) | cell viability (HCT116) | cell viability (SW480 [2]) | TCF/Wnt firefly luciferase reporter signal (DLD1 [3]) | TCF/Wnt firefly luciferase reporter signal (SW480 [4])
CCCCCCCCCCCCC[N+](C)(C)Cc1ccccc1 | 0.848 ± 0.095 | 0.743 ± 0.028 | 0.96 ± 0.057 | 0.725 ± 0.15 | 0.562 ± 0.074
COc1ccc(Cl)cc1C(=O)NCCc1ccc(S(=O)(=O)NC(=O)NC2CCCCC2)cc1 | 1.005 ± 0.0071 | 0.962 ± 0.082 | 0.976 ± 0.049 | 1.12 ± 0.13 | 1.14 ± 0.05
C[C@H](CCC(=O)O)[C@H]1CC[C@H]2[C@@H]3[C@H](O)C[C@@H]4C[C@H](O)CC[C@]4(C)[C@H]3C[C@H](O)[C@]12C | 0.99 ± 0.043 | 1.07 ± 0.15 | 1.04 ± 0.066 | 1.02 ± 0.13 | 1.07 ± 0.035
C=C1C2CCC3(C)C(c4ccoc4)OC(=O)CC13OC1CC(OC(C)=O)C(C)(C)C(CC(=O)OC)C12C (stereo not drawn) [3beta-ACETOXYDEOXYANGOLENSIC ACID, METHYL ESTER] | 0.908 ± 0.14 | 0.946 ± 0.033 | 0.995 ± 0.05 | 0.966 ± 0.13 | 0.8955 ± 0.0021
CCOC(=O)[C@H](CCc1ccccc1)N[C@@H](C)C(=O)N1Cc2ccccc2C[C@H]1C(=O)O | 0.99 ± 0.057 | 0.895 ± 0.071 | 0.952 ± 0.066 | 0.958 ± 0.0085 | 0.876 ± 0.0057
CCN(CC)CCOC(=O)C1(C2CCCCC2)CCCCC1 | 0.98 ± 0.0014 | 1.02 ± 0.14 | 1.045 ± 0.0071 | 0.9375 ± 0.0078 | 1.045 ± 0.0071
C=CCc1ccccc1OCC(O)CNC(C)C (stereo not given) | 1.03 ± 0.055 | 1.04 ± 0.035 | 0.961 ± 0.035 | 1.1 ± 0.27 | 0.852 ± 0.077
COc1ccc(-c2coc3cc(O)ccc3c2=O)c(O)c1O | 1.02 ± 0.035 | 0.993 ± 0.038 | 1.03 ± 0.014 | 1 ± 0.079 | 1.09 ± 0.028
O=c1c(O)cc([C@H]2Oc3cc(O)cc(O)c3C[C@H]2O)cc2c([C@H]3Oc4cc(O)cc(O)c4C[C@H]3O)cc(O)c(O)c12 | 0.934 ± 0.033 | 1.01 ± 0.02 | 0.966 ± 0.02 | 0.949 ± 0.044 | 1.04 ± 0.1
CCCCCCCCCCCCCCCC[N+](C)(C)C | 0.9465 ± 0.0021 | 0.907 ± 0.093 | 0.969 ± 0.12 | 0.754 ± 0.12 | 0.701 ± 0.093
COc1ccccc1OCC(O)CO (stereo not given) | 0.953 ± 0.015 | 1.08 ± 0.05 | 1.03 ± 0.052 | 1.09 ± 0.028 | 1.01 ± 0.095
CCCN(CCC)S(=O)(=O)c1ccc(C(=O)O)cc1 | 1.03 ± 0.054 | 1.1 ± 0.078 | 1.1 ± 0.078 | 1.12 ± 0.21 | 1.115 ± 0.0071
CC(=O)O[C@H]1C[C@@H](OC(C)=O)C(C)(C)C2CC(=O)[C@]3(C)C(CC[C@@]4(C)[C@H](c5ccoc5)OC(=O)[C@H]5O[C@]543)[C@]21C (stereo not given in full) | 0.983 ± 0.0099 | 0.998 ± 0.046 | 1.02 ± 0.076 | 1.06 ± 0.11 | 1.03 ± 0.028
O=C(O)CCc1nc(-c2ccccc2)c(-c2ccccc2)o1 | 0.846 ± 0.15 | 0.999 ± 0.13 | 0.963 ± 0.02 | 0.915 ± 0.03 | 0.952 ± 0.032
COc1ccc2c(c1OC)OC[C@@H](c1ccc(OC)c(OC)c1OC)C2 | 1.01 ± 0.069 | 1.1 ± 0.099 | 1.06 ± 0.035 | 1.04 ± 0.09 | 0.961 ± 0.055
